Data on one sequence can be found in article PMC7862700, “An all-to-all approach to the identification of sequence-specific readers for epigenetic DNA modifications on cytosine”.

Assay in all cases: DAPPL (digital affinity profiling via proximity ligation, sequencing); 10 mM Tris-HCl pH 7.5, 50 mM NaCl, 1 mM DTT, 4% glycerol, room temperature, 30 min; GST-TFs on glutathione beads, 16-mer random dsDNA library, 0.1% formaldehyde crosslink after washing; high values mean tight binding
For one test, the target named is T1, FEV (Homo sapiens, UniProt Q99581 1-238).
T1 sequence: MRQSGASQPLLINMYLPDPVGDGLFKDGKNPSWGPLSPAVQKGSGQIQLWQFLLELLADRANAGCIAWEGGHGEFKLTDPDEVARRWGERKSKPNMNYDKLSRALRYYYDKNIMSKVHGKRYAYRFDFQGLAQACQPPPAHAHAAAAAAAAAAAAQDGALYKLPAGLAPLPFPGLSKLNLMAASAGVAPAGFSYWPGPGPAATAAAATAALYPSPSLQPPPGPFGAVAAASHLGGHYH
Particulars: protein: recombinant; tags: N-terminal GST; dsDNA, one strand shown. Summed up:
(§1)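 After expression in yeast as GST fusions, human transcription factors were bound to glutathione beads, DNA-barcoded and mixed with a tag-only sample. The pools were incubated with 200 nmole of a 16-mer random double-stranded DNA library in Tris/NaCl/DTT/glycerol buffer (30 min, room temperature), washed and crosslinked with 0.1% formaldehyde. Proximity ligation with BsaI/T4 ligase ran for 1 h at 37 °C, before PCR amplification and sequencing on an Illumina NextSeq500. Binding signal is a hexamer's read frequency for a factor divided by its frequency for the tag-only sample.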

The target of a further test is ETV5 (Homo sapiens, UniProt P41161 1-510). Particulars: protein: recombinant; tags: N-terminal GST; dsDNA, one strand shown. Summed up: as §1
ETV5, sequence (P41161 whole entry): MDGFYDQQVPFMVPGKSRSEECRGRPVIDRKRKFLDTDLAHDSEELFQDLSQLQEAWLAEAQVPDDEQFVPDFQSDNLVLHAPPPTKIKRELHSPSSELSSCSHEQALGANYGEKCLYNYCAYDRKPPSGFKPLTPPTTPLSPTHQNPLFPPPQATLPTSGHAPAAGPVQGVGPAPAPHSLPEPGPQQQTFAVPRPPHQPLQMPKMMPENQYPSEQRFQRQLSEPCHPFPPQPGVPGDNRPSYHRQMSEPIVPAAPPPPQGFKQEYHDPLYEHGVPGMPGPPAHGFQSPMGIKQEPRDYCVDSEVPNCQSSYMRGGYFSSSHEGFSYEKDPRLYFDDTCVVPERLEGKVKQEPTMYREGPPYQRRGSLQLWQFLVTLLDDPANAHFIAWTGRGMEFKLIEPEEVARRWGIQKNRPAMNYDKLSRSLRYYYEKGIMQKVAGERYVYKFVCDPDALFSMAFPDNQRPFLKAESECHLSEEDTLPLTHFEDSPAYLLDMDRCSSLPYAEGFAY
In a further test the target is HSF1 (Homo sapiens, UniProt Q00613 1-529). Particulars: protein: recombinant; tags: N-terminal GST; chain copies: 3; dsDNA, one strand shown. An outline of the steps: as §1
HSF1, sequence (Q00613 whole entry): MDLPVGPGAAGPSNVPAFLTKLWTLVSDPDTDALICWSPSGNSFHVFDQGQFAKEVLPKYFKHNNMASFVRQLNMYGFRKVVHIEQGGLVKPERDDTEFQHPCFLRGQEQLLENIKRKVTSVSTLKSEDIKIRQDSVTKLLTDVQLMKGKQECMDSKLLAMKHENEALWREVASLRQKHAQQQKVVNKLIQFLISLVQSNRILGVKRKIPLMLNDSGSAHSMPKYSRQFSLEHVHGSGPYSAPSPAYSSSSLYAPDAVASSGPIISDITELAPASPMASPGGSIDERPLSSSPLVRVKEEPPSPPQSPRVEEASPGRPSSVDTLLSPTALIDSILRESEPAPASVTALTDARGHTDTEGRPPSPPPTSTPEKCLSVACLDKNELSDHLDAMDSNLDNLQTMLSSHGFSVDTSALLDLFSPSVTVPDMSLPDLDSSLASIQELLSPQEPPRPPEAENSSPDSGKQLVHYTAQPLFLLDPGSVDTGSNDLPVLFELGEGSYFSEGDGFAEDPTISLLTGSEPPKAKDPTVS
A further test has as its target T2, SPIC (Homo sapiens, UniProt Q8N5J4 1-248).
T2 sequence: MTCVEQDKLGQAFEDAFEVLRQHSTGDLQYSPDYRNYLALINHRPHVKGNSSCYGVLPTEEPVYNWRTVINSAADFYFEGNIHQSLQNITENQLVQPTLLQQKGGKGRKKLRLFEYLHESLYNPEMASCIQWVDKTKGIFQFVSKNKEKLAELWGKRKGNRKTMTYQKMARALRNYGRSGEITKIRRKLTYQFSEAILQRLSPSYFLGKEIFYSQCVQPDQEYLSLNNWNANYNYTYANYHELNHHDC
Particulars: protein: recombinant; tags: N-terminal GST; dsDNA, one strand shown. Summed up:
as §1

The next test deals with ELF4 (Homo sapiens, UniProt Q99607 1-663). Particulars: protein: recombinant; tags: N-terminal GST; dsDNA, one strand shown. An outline of the steps:
as §1

The target of a further test is T3, ELK4 (Homo sapiens, UniProt P28324-2 1-405).
T3 sequence: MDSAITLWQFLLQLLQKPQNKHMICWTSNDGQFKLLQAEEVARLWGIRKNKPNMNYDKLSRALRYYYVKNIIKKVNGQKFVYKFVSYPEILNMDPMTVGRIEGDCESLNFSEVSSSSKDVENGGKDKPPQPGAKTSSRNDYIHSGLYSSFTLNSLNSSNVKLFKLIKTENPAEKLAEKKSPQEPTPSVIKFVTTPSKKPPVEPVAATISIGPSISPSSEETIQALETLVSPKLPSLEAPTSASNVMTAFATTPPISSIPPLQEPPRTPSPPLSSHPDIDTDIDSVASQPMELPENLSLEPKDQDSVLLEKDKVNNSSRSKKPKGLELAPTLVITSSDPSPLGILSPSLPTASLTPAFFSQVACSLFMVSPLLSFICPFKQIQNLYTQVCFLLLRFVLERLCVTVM
Particulars: protein: recombinant; tags: N-terminal GST; dsDNA, one strand shown. An outline of the steps:
as §1

A further test concerns the target T4, ETV2 (Homo sapiens, UniProt O00321 1-342).
T4 sequence: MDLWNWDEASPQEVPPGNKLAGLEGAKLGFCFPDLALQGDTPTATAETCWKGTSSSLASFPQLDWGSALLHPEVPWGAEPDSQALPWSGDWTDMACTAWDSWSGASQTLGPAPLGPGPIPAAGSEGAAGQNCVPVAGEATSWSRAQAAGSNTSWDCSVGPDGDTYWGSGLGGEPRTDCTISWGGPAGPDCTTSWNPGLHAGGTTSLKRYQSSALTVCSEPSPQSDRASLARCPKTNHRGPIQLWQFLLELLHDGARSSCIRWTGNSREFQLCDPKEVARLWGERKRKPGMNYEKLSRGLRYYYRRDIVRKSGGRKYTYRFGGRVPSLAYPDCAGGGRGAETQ
Particulars: protein: recombinant; tags: N-terminal GST; dsDNA, one strand shown. An outline of the steps: as §1

Another test has as its target T5, ELF3 (Homo sapiens, UniProt P78545 1-371).
T5 sequence: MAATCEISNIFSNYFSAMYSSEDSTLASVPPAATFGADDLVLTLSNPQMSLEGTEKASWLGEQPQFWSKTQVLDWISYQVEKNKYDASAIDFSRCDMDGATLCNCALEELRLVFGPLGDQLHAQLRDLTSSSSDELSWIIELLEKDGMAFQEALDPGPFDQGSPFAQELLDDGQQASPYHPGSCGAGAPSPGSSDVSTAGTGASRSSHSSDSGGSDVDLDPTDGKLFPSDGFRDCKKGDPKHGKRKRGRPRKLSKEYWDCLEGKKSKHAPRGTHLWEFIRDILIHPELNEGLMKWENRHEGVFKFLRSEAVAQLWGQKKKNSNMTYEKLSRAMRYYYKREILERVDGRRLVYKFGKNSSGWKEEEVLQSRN
Particulars: protein: recombinant; tags: N-terminal GST; dsDNA, one strand shown. An outline of the steps: as §1

The target of another test is CRX (Homo sapiens, UniProt O43186 1-299). Particulars: protein: recombinant; tags: N-terminal GST; dsDNA, one strand shown. An outline of the steps:
as §1

For another test, the target named is ETV1 (Homo sapiens, UniProt P50549 1-477). Particulars: protein: recombinant; tags: N-terminal GST; dsDNA, one strand shown. An outline of the steps:
as §1

The next test deals with T6, ERF (Homo sapiens, UniProt P50548 1-548).
T6 sequence: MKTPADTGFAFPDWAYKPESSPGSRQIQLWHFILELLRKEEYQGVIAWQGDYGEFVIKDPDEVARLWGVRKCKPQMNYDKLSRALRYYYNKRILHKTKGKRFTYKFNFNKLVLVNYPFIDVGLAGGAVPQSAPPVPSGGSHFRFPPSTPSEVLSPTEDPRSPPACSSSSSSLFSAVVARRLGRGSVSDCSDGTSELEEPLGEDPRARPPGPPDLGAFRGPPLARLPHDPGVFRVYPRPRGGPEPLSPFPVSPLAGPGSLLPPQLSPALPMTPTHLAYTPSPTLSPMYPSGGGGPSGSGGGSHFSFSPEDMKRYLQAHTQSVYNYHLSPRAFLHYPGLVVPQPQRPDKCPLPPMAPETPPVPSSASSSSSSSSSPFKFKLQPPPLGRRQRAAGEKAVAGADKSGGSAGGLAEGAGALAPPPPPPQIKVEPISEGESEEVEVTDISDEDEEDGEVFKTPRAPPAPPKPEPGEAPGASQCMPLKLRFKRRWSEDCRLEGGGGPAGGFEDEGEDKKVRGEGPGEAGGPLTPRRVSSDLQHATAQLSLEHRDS
Particulars: protein: recombinant; tags: N-terminal GST; dsDNA, one strand shown. An outline of the steps: as §1

Another test deals with T7, ETV3L (Homo sapiens, UniProt Q6ZN32 1-361).
T7 sequence: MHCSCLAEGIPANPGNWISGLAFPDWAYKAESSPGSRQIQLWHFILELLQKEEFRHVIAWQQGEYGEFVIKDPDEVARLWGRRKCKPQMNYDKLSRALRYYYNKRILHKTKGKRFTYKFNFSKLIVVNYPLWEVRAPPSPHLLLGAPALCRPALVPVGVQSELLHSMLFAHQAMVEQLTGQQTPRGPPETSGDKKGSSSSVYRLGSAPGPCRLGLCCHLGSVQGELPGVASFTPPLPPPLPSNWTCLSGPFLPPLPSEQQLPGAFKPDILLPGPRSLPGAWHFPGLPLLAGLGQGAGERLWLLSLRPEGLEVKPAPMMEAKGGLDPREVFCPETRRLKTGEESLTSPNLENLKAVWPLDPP
Particulars: protein: recombinant; tags: N-terminal GST; dsDNA, one strand shown. Summed up: as §1

For a further test, the target named is T8, ETS2 (Homo sapiens, UniProt P15036 1-469).
T8 sequence: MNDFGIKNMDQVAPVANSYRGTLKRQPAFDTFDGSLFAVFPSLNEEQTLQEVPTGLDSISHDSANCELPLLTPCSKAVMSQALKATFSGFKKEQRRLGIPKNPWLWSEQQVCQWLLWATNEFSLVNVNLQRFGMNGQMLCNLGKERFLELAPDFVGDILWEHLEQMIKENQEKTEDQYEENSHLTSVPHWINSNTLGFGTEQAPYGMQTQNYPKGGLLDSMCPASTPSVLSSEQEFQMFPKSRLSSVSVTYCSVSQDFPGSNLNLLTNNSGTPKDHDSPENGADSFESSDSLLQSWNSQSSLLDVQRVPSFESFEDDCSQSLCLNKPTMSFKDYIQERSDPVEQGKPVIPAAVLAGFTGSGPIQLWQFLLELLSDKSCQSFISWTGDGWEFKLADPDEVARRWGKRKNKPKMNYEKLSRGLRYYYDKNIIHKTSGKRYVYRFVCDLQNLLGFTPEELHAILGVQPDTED
Particulars: protein: recombinant; tags: N-terminal GST; dsDNA, one strand shown. Summed up: as §1

Another test concerns the target T9, SPDEF (Homo sapiens, UniProt O95238 1-335).
T9 sequence: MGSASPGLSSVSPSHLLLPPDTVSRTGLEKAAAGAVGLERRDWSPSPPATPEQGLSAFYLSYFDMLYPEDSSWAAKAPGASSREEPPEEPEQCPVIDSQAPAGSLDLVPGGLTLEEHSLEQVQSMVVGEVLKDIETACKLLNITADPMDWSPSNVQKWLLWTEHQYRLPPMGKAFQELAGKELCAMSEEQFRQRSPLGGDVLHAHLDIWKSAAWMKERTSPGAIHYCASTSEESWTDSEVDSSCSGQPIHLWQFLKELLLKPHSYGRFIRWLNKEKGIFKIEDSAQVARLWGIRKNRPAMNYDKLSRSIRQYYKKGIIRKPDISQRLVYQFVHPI
Particulars: protein: recombinant; tags: N-terminal GST; dsDNA, one strand shown. Summed up:
as §1

The target of another test is T10, ETV7 (Homo sapiens, UniProt Q9Y603 1-341).
T10 sequence: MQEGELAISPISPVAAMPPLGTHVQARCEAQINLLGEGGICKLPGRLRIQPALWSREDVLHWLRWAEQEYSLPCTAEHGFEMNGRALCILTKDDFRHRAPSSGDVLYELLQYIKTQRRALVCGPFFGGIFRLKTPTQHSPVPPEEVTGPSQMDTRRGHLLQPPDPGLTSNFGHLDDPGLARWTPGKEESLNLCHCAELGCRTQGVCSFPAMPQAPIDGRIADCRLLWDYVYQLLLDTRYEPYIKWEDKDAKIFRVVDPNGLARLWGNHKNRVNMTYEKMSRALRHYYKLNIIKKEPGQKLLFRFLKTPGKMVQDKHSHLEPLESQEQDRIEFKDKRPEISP
Particulars: protein: recombinant; tags: N-terminal GST; dsDNA, one strand shown. Summed up:
as §1

The target of the next test is T11, ELF5 (Homo sapiens, UniProt Q9UKW6-2 1-255).
T11 sequence: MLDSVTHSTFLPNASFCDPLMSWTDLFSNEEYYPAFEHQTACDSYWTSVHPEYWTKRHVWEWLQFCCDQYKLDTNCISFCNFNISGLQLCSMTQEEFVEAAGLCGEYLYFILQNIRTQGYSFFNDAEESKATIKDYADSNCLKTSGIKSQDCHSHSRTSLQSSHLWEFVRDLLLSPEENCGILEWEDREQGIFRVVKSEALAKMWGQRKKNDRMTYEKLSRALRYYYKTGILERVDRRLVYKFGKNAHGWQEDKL
Particulars: protein: recombinant; tags: N-terminal GST; dsDNA, one strand shown. An outline of the steps: as §1

The target of a further test is T12, ETV3 (Homo sapiens, UniProt P41162-2 1-143).
T12 sequence: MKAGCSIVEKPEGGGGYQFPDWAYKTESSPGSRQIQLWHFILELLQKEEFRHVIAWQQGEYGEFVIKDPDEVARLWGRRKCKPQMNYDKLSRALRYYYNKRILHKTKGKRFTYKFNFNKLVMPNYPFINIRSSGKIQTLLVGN
Particulars: protein: recombinant; tags: N-terminal GST; dsDNA, one strand shown. An outline of the steps:
as §1

A further test addresses ETV6 (Homo sapiens, UniProt P41212 1-452). Particulars: protein: recombinant; tags: N-terminal GST; dsDNA, one strand shown. Summed up:
as §1

ETV1, sequence (P50549 whole entry): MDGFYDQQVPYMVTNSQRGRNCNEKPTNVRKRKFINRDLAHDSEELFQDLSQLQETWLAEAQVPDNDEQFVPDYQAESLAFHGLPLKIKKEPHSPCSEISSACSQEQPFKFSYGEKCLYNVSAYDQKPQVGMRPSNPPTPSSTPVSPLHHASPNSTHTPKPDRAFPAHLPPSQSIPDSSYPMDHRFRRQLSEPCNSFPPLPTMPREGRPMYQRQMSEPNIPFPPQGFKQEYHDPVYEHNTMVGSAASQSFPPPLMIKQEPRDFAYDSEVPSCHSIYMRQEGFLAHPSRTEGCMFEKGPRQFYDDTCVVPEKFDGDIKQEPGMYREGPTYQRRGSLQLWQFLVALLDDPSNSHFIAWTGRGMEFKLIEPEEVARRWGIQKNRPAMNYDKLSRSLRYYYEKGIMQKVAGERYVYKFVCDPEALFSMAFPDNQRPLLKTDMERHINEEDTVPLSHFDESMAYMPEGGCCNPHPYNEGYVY
ELF4, sequence (Q99607 whole entry): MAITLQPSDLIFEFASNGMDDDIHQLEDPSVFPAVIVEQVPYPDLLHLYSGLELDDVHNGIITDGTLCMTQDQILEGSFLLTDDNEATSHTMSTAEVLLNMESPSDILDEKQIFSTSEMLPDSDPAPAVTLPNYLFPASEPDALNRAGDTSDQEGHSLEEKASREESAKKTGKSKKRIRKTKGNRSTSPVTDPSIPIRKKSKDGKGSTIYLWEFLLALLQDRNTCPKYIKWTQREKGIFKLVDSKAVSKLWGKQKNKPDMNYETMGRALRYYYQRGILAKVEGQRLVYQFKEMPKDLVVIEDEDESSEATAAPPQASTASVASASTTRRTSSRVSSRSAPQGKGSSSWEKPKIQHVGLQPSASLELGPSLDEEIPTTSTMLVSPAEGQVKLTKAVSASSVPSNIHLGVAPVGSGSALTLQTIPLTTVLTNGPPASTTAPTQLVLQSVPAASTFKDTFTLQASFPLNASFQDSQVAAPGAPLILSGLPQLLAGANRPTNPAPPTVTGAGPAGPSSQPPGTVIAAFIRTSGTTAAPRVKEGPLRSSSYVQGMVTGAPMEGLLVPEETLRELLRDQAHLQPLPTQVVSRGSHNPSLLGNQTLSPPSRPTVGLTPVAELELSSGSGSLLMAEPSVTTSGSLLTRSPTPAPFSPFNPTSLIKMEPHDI
CRX, sequence (O43186 whole entry): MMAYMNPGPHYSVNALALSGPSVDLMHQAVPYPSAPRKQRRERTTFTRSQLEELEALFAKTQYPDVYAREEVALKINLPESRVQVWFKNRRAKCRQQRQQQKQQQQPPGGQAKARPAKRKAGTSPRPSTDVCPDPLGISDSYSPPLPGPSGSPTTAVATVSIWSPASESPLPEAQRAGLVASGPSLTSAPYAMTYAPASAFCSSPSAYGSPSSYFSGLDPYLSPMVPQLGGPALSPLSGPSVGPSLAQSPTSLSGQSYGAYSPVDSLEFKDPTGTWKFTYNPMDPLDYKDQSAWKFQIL
ETV6, sequence (P41212 whole entry): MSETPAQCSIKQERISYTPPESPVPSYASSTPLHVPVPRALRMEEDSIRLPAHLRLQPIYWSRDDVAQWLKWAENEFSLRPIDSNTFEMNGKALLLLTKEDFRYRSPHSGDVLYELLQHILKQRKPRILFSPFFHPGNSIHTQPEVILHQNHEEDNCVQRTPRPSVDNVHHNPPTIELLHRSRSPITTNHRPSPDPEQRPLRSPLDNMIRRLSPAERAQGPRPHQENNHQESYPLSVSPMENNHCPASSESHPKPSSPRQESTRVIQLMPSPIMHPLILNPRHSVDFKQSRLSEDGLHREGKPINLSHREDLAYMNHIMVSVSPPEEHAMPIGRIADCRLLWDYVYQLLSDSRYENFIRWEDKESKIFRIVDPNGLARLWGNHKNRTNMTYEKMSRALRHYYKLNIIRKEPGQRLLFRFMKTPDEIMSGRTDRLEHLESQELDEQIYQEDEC

On to ATTTAT, for which the binding signal in the test with FEV was 1.34 fold enrichment (6-mer frequency, TF over GST control); with ETV5, 1.41 fold enrichment (6-mer frequency, TF over GST control); with HSF1 it was 1.68 fold enrichment (6-mer frequency, TF over GST control); with SPIC it was 1.49 fold enrichment (6-mer frequency, TF over GST control); with ELF4, 1.35 fold enrichment (6-mer frequency, TF over GST control); in the test with ELK4, 1.53 fold enrichment (6-mer frequency, TF over GST control). For the same sequence, the binding signal with ETV2 was 1.44 fold enrichment (6-mer frequency, TF over GST control); in the test with ELF3, 1.46 fold enrichment (6-mer frequency, TF over GST control); with CRX, 2.19 fold enrichment (6-mer frequency, TF over GST control); with ETV1, 1.43 fold enrichment (6-mer frequency, TF over GST control); with ERF, 1.51 fold enrichment (6-mer frequency, TF over GST control); with ETV3L, 1.54 fold enrichment (6-mer frequency, TF over GST control). For the same sequence, the binding signal with ETS2 is 1.47 fold enrichment (6-mer frequency, TF over GST control); in the test with SPDEF, 1.4 fold enrichment (6-mer frequency, TF over GST control); in the test with ETV7 it was 1.48 fold enrichment (6-mer frequency, TF over GST control); in the test with ELF5, 1.39 fold enrichment (6-mer frequency, TF over GST control); with ETV3 it was 1.41 fold enrichment (6-mer frequency, TF over GST control); with ETV6, 1.4 fold enrichment (6-mer frequency, TF over GST control).
